Our source for the log2 fold change values is the supplement of paper PMC10849652.

The full data set covers some 7,900 targets. This sample favours those with a hit. About 0.6% of all pairs of compound and target were hits.

UniProt Q96LB3, sequence (Q96LB3 whole entry, looked up): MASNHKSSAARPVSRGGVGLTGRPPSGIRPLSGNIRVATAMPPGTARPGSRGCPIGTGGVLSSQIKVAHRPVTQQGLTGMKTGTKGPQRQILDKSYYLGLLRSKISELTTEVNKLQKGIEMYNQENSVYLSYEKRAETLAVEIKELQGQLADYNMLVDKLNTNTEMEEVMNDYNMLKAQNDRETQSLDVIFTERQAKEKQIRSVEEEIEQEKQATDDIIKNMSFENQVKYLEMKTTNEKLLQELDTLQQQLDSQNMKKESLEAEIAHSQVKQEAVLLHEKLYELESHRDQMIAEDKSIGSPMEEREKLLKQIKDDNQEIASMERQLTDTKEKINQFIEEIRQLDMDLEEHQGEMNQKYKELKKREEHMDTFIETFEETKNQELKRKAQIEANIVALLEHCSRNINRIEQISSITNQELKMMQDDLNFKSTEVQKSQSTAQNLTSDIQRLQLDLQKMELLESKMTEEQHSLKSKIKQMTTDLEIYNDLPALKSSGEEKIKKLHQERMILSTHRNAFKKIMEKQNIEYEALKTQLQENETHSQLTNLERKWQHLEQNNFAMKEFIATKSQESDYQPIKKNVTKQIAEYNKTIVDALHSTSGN
UniProt Q86VQ1, sequence (Q86VQ1 whole entry, looked up): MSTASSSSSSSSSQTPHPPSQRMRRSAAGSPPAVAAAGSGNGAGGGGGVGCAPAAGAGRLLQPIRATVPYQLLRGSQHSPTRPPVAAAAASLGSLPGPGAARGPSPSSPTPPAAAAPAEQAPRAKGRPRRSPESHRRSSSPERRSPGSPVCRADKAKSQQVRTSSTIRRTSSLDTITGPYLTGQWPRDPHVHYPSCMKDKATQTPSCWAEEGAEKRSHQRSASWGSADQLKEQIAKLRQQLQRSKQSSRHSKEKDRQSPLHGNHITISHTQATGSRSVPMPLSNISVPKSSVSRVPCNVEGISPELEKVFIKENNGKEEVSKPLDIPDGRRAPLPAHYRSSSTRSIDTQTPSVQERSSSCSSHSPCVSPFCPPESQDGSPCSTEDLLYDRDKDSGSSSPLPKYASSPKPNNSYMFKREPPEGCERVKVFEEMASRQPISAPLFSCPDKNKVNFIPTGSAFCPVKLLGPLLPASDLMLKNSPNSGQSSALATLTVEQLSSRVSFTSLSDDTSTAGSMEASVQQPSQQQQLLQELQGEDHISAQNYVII
UniProt P49840, sequence (P49840 whole entry, looked up): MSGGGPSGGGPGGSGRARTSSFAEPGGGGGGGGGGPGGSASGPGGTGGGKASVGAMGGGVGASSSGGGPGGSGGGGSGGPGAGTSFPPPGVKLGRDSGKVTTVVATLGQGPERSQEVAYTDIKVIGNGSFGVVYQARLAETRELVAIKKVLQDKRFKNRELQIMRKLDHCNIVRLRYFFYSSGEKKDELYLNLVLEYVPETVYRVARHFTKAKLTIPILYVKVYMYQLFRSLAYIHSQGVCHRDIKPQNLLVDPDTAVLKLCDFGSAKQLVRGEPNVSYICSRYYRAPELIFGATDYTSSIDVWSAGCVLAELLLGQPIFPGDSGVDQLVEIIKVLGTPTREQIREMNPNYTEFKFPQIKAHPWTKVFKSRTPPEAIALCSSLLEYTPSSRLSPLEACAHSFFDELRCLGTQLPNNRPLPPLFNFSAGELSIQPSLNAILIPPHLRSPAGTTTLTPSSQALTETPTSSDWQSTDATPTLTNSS
UniProt Q9H4A6, sequence (Q9H4A6 whole entry, looked up): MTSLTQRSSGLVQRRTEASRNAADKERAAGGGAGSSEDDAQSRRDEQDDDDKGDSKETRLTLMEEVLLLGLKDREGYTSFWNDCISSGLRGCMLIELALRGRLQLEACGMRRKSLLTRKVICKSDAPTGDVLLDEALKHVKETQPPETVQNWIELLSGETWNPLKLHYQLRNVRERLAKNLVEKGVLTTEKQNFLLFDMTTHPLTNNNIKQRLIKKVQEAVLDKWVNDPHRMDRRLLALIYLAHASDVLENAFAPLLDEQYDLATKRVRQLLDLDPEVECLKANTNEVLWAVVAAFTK
UniProt O75146, sequence (O75146 whole entry, looked up): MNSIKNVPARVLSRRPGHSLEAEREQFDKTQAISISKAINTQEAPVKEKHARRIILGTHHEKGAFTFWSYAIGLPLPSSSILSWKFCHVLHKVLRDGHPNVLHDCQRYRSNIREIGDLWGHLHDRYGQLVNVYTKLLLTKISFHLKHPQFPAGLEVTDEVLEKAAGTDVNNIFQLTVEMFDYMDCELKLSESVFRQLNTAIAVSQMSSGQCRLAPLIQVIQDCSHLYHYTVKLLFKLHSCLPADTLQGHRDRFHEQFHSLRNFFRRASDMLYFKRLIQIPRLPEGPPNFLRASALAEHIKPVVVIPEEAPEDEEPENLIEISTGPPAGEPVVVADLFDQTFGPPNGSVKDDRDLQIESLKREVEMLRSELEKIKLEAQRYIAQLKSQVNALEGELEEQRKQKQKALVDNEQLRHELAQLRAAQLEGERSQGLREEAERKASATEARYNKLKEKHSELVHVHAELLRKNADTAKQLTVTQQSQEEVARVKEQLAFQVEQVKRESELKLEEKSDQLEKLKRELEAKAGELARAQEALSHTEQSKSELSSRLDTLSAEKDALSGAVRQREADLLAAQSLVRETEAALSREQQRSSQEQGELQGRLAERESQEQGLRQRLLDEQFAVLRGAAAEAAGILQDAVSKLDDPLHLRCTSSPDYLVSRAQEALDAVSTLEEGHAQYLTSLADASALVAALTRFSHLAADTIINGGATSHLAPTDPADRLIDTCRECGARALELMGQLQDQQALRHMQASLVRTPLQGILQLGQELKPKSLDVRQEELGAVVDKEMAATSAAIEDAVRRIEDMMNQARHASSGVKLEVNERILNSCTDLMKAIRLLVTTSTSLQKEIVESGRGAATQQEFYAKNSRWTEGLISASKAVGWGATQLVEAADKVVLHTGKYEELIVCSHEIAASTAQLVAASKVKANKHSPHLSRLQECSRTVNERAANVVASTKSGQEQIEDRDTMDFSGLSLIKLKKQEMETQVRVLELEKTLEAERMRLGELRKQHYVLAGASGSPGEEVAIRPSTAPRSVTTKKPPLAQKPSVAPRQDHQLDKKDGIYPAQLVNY
UniProt P14324, sequence (P14324 whole entry, looked up): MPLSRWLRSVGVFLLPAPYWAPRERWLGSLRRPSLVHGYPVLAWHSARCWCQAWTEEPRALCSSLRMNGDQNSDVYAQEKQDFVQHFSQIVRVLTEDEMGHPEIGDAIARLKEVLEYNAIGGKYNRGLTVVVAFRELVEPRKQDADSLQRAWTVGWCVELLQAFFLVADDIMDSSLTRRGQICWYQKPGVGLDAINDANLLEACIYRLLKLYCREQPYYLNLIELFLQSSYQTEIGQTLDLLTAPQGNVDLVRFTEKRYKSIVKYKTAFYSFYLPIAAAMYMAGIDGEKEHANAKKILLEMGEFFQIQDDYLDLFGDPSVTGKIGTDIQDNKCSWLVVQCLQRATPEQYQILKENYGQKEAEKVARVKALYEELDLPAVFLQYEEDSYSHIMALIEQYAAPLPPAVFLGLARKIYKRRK
UniProt P02008, sequence (P02008 whole entry, looked up): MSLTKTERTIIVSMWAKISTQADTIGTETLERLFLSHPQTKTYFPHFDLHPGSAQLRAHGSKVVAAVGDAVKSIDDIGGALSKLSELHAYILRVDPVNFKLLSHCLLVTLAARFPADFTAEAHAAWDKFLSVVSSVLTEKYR
UniProt Q9NP66, sequence (Q9NP66 whole entry, looked up): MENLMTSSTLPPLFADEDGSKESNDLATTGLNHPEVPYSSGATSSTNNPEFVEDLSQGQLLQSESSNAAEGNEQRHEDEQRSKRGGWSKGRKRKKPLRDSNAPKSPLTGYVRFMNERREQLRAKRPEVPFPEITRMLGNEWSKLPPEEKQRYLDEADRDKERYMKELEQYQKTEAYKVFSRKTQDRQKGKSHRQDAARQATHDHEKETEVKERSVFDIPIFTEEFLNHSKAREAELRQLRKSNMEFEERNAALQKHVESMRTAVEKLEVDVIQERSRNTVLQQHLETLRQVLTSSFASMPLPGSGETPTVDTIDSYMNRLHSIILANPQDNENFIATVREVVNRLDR
UniProt Q8NCW6, sequence (Q8NCW6 whole entry, looked up): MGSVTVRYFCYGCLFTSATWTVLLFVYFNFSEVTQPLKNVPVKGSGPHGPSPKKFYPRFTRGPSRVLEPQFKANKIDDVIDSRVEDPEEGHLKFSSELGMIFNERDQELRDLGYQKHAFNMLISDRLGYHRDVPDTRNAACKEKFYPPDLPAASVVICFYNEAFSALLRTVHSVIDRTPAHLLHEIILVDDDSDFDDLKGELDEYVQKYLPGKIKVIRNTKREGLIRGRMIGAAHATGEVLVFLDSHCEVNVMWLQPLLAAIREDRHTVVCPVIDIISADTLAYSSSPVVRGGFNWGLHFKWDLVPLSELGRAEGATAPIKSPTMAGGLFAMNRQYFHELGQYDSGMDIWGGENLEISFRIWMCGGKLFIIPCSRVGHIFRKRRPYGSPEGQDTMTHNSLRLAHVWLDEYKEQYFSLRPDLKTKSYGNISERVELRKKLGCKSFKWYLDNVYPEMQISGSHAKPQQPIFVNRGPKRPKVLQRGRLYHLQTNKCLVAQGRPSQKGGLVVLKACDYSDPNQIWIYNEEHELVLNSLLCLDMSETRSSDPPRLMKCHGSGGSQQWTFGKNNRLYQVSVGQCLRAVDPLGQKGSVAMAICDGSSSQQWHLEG
UniProt P52657, sequence (P52657 whole entry, looked up): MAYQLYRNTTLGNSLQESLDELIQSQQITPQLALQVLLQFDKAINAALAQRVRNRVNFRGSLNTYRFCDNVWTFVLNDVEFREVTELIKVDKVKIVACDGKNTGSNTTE
UniProt O14893, sequence (O14893 whole entry, looked up): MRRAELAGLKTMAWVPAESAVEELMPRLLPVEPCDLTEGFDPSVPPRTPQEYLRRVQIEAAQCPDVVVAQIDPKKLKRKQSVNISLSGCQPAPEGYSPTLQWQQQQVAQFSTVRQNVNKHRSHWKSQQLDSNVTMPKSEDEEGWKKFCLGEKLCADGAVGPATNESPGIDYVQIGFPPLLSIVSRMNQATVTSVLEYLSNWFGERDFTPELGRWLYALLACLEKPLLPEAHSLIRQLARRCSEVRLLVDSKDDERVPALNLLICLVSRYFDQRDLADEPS

Compound in this assay: CC(C)N(C[C@H]1O[C@@H](n2cnc3c(N)ncnc32)[C@H](O)[C@@H]1O)[C@H]1C[C@@H](CCc2nc3cc(C(C)(C)C)ccc3[nH]2)C1 [pinometostat]
Put plainly: log2 fold change, soluble protein after heating vs DMSO (PISA); higher = thermal stabilisation; K562 cells, 10 uM, 30 min; active = over 0.2 and 3.5 SD of the protein, either way, in both replicates (recomputed). Summed up:
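K562 cells (2×10^6 cells/mL) were treated with 10 μM compound for 30 min, and aliquots were heated for 3 min over 48°C-58°C. Pooled aliquots were extracted in PBS with 0.5% NP-40 at 4°C, and the supernatant after 21,000xg for 90 min was measured by TMTpro 16plex LC-MS/MS with channel sums equalised. Reported thermal stability, relative to control samples and from duplicates, is a log2 fold change.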
Turning to GLCCI1 (UniProt Q86VQ1), the log2 fold change is -0.03 (inactive).
With GSK3A (UniProt P49840), the log2 fold change is -0.031 (inactive).
With HIST2H3A (UniProt Q71DI3) the figure was 0.29 (inactive).
As to GEMIN6 (UniProt Q8WXD5), the log2 fold change was 0.046 (inactive).
With IFT80 isoform 3 (UniProt Q9P2H3) the figure was 0.049 (inactive).
Take FKBP4 (UniProt Q02790): the log2 fold change was -0.032 (inactive).
Regarding HIC2 (UniProt Q96JB3), the log2 fold change was 0.143 (inactive).
On to FAM91A1 (UniProt Q658Y4), for which the log2 fold change was 0.134 (inactive).
With HIKESHI (UniProt Q53FT3) the figure was 0.062 (inactive); with HSPA8 (UniProt E9PK54), 0.001 (inactive).
With GTF2A2 (UniProt P52657) the figure was -0.064 (inactive).
With GBE1 (UniProt Q04446), the log2 fold change is 0.186 (inactive).
With HMGB3 (UniProt O15347) the figure was -0.019 (inactive).
With FANCD2 isoform 1 (UniProt Q9BXW9) the figure was 0.062 (inactive).
With HBZ (UniProt P02008) the figure was -0.017 (inactive); with GLIPR2 (UniProt Q9H4G4), 0.03 (inactive); with GMEB1 (UniProt Q9Y692), 0.022 (inactive).
For HTATIP2 isoform 3 (UniProt Q9BUP3), the log2 fold change is 0.006 (inactive).
As for GOLPH3 (UniProt Q9H4A6), the log2 fold change is -0.013 (inactive).
With HIP1R (UniProt O75146) the figure was 0 (inactive); with GCSH (UniProt P23434), -0.021 (inactive); with GALNT11 (UniProt Q8NCW6), 0.045 (inactive).
In the case of FDPS (UniProt P14324), the log2 fold change is 0.048 (inactive).
With FEN1 (UniProt P39748) the figure was -0.03 (inactive).
Regarding GEMIN5 (UniProt Q8TEQ6), the log2 fold change was 0.043 (inactive).
Consider HMG20A (UniProt Q9NP66), for which the log2 fold change was 0.026 (inactive).
In the case of GALNT2 (UniProt Q10471), the log2 fold change is -0.02 (inactive).
With IGF2BP2 (UniProt Q9Y6M1), the log2 fold change is 0.477 (inactive).
With GOLGA8R (UniProt I6L899) the figure was 0.035 (inactive).
Turning to GEMIN2 (UniProt O14893), the log2 fold change was -0.096 (inactive).
With IFT74 (UniProt Q96LB3) the figure was -0.024 (inactive); with HSPA2 (UniProt P54652), 0.05 (inactive); with HNRNPK isoform 2 (UniProt P61978), -0.033 (inactive).
As for HNRNPH1 (UniProt P31943), the log2 fold change was 0.031 (inactive).
Take FIBP (UniProt O43427): the log2 fold change is 0.075 (inactive).
